Measured values as given in PubChem BioAssay AID1030 (National Center for Advancing Translational Sciences (NCATS), 2008).
Among all 220,000 compounds or so, about 16,000 (7.3%) were called active. Not shown: some 25% with an inconclusive outcome. Calls come from the whole dose curve; as a rule, active = well fitted inhibition curve with a large enough effect (not every such curve was filed as active); inconclusive = small, poorly fitted or top-dose-only effect, or another doubt; inactive = no such curve, though single readings can be large or run the other way. For the sample, actives were picked, then their nearest neighbours and some compounds at random.

Target: Aldehyde dehydrogenase 1A1 (Homo sapiens) (UniProt P00352)
Test: qHTS Assay for Inhibitors of Aldehyde Dehydrogenase 1 (ALDH1A1);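 for activity, negative = inhibition: plate controls were no enzyme wells and a reference inhibitor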
Details: Purified ALDH1A1, NADH fluorescence, propionaldehyde substrate; series mostly up to 75.3 µM
Potency is the fitted concentration of half-maximal effect.

Aldehyde dehydrogenase 1A1 (Homo sapiens), sequence (P00352 whole entry, looked up): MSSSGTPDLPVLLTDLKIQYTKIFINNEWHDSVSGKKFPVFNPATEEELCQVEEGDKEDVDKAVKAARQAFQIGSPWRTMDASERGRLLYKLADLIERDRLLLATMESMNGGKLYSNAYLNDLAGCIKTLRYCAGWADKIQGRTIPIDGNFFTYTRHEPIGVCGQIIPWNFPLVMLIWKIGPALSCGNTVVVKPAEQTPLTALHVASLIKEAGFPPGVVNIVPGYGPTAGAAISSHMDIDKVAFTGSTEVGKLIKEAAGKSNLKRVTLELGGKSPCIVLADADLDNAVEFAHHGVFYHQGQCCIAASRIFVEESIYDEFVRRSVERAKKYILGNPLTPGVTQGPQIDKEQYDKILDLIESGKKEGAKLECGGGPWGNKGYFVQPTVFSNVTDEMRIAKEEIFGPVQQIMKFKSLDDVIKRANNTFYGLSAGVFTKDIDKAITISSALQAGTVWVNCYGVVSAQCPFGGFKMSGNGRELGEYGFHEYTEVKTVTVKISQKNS

Potency, inactive:
COc1cc2sc(C)nc2cc1C, CCSc1nc(C)nc2c1oc1ccccc12, COc1ccc(CCCc2nnc(SCc3nc4ccccc4c(=O)[nH]3)n2C)cc1, Cc1cccc(NC(=O)c2ccc(OCC(=O)NCc3ccccc3)cc2)c1C, CNc1ccc([N+](=O)[O-])cc1C(=O)O, COc1ccc2c(c1)c(=O)c(C(=O)c1ccc(Cl)cc1)cn2CC(=O)Nc1ccc(F)cc1, NC(=O)C1CCN(C(=O)COc2cccc3cccnc23)CC1, Cc1cccc(N(CC(=O)N2CCOCC2)S(C)(=O)=O)c1, CCCn1c(N)c(C(=O)CSc2nc3ccccc3c(=O)n2-c2ccc(OC)cc2)c(=O)[nH]c1=O, CC(=O)OC(COc1ccc(F)cc1)Cn1cnc2ccccc21 (centres undefined), Cn1cc([N+](=O)[O-])c(C(=O)Nc2cnn(Cc3ccc(F)cc3)c2)n1, O=C(c1ccc(F)cc1)N1CCC(n2nnc3ccccc32)CC1, O=C(COC(=O)c1ccc(Cl)nc1)NCc1ccc2c(c1)OCO2, CC(C)(C)n1cnnc1Sc1ccc([N+](=O)[O-])cn1, O=C(c1ccco1)N1CCN(C(=O)C2CC(c3ccc(Cl)c(Cl)c3)=NO2)CC1 (centres undefined), CCOC(=O)c1c(NC(=O)c2ccc(N3CCOCC3)c([N+](=O)[O-])c2)sc(C)c1C, CC1CCN(S(=O)(=O)c2ccc(S(=O)(=O)NCc3ccco3)cc2)CC1, Cc1ccccc1C1CC(c2cccs2)=NN1S(C)(=O)=O (centres undefined), CC(Oc1ccc(Br)cc1Br)C(=O)NC1CCCC1 (centres undefined), CCN(CC)C(=O)C(=O)Nc1cccc(Br)c1, O=C(NCCSc1ccccc1)c1ccco1, CC1CN(C2CCCCC2)c2nc3c(c(=O)n(C)c(=O)n3C)n2C1 (centres undefined), COc1ccc(CCNC(=O)c2cc(-c3ccc4c(c3)OCO4)on2)cc1OC, Cc1cc2nc(C)n(CCCNC(=O)Nc3ccccc3)c2cc1C, CC(OC(=O)CCc1nc(=O)c2ccccc2n1C)C(=O)NCc1ccc2c(c1)OCO2 (centres undefined), COc1ccc(/C=C(\NC(=O)c2ccc(OCC(C)C)cc2)C(=O)OCc2ccco2)cc1, CCc1c(-c2ccccc2)nc(N)c(C#N)c1-c1cccs1, CN(/C(=N/S(=O)(=O)c1cccs1)c1ccccc1)c1ccc(O)cc1, CCn1c(-c2cccnc2Cl)nc2cc(C)c(C)cc21, COc1ccc(C2C(C#N)=C(N)N(c3ncn[nH]3)C3=C2C(=O)CCC3)cc1 (centres undefined), O=[N+]([O-])c1ccc(NCCCN2CCOCC2)c(Cl)c1, CCOC(=O)c1ccccc1NC(=O)CSc1nc2ccccc2c(=O)[nH]1, CCOC(=O)c1cnc2[nH]c3ccccc3n2c1=O, O=C(Nc1ccc(N2CCN(C(=O)c3cccs3)CC2)cc1)c1cccnc1Cl, COC(=O)c1nc(NC(=O)c2ccc(F)cc2)n[nH]1, O=P(O)(CN1CCCCCC1)C1Cc2ccccc2C1, ClC1(Cl)CC1CSc1ncn[nH]1 (centres undefined), Cc1cccc(NC(=S)N2CCC(O)CC2)c1C, O=C(CCCn1c(=O)c2sccc2n(CC(=O)NCC2CCCO2)c1=O)NCc1ccco1 (centres undefined), COc1ccc(OCCCC(=O)NCCc2ccccc2)cc1, COc1ccc(CCNC(=O)COC(=O)Cc2cc(OC)c(OC)c(OC)c2)cc1, COC(=O)NNC1=CC(=O)CC(C)(C)C1

Potency, active:
CC(C)C1N=C2c3ccccc3N=C(SCC(=O)c3ccc(O)c(O)c3)N2C1=O (centres undefined) 0.631 µM, Cc1cc(=O)[nH]c(N/N=C/c2c(C)nn(-c3ccccc3Cl)c2Cl)n1 5.01 µM, O=C(N/N=C/c1sc(N2CCCCC2)nc1-c1cccs1)c1cccnc1 31.6 µM, COCCn1nnnc1C(c1cc2ccc(OC)cc2[nH]c1=O)N1CCc2ccccc2C1 (centres undefined) 25.1 µM, Cn1c(SCc2c(F)cccc2Cl)nnc1-c1cnccn1 12.6 µM, COc1ccc(CS(=O)/C(Cl)=C(/Cl)C(=O)Nc2ccc(OC)nc2)cc1 (centres undefined) 8.91 µM, COc1ccc(C(C)=O)cc1CSc1nc2nc(C)cc(C)n2n1 20 µM, COc1ccc(N2CCN(Cc3ccc(Br)s3)CC2)cc1 25.1 µM, Cn1c(-c2ccc(F)cc2)cnc1SCC(=O)NCc1ccco1 22.4 µM, Cc1ccccc1CN1CCN(C(=O)c2cccc(F)c2)CC1 15.8 µM

activity, negative = inhibition, inactive:
C[C@H]1Cc2c(COc3ccccc3)nc3c(c2CO1)CN(C(=O)Nc1cccc(C#N)c1)CC3 -13.5% [at 13.5 µM], COC(=O)CCCC1=CC2=CC(=O)C(C)(OC(=O)c3cccs3)C(=O)C2=CN1CC1CC1 (centres undefined) -4.48% [at 13.5 µM]
